Structures can show the parent of a compound that is named as a salt.
What follows are molecules tested on K562 (assay: cell viability relative to vehicle control; higher = less cytotoxic). Settings: 10 µM; SRSF2 genotype: SRSF2 wt/wt.
In short: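 CRISPR-edited mutant clones and isogenic wild-type clones from four leukaemia lines were screened against Selleck bioactive, kinase and epigenetic probe libraries, with identity-inconsistent compounds excluded. Each compound was acoustically dispensed at a single 10 µM dose into 384-well plates holding 2000 cells in 50 µL medium per well. After 48 h the supernatant was removed and CellTiter-Glo luminescence was read. Viability was expressed as percent of the on-plate vehicle control and analysed in Genedata Screener.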
Molecule COc1ccc2cc3[n+](cc2c1OC)CCc1cc2c(cc1-3)OCO2 [Berberine Sulfate] has a cell viability of 72.4%. CO/N=C(\C(=O)N[C@@H]1C(=O)N2C(C(=O)[O-])=C(C[n+]3ccn4ncccc43)CS[C@H]12)c1nsc(N)n1 [Cefozopran hydrochloride] showed a cell viability of 101%. O=C1NC(=O)/C(=C/c2cccc(C(F)(F)F)c2)S1 showed a cell viability of 110%. CC(C)NCC(O)c1ccc(O)c(O)c1 (stereo not given) [Isoprenaline hydrochloride] was tested, and the cell viability was 96.9%. With CC(C)C(C)C(O)C(O)C(C)C1CCC2C3COC(=O)C4CC(O)C(O)CC4(C)C3CCC12C (stereo not given) [Brassinolide] the cell viability was 99.3%. O=c1c(-c2ccc(O)cc2)coc2cc(O[C@@H]3O[C@H](CO)[C@@H](O)[C@H](O)[C@H]3O)cc(O)c12 [Genistin (Genistoside)] showed a cell viability of 94.7%. Work on C[C@H]1[C@@H](O)O[C@@H]2O[C@@]3(C)CC[C@H]4[C@H](C)CC[C@@H]1[C@@]24OO3 [Dihydroartemisinin (DHA)] yielded a cell viability of 28.8%. In the case of Nc1ncnc2c1ncn2C(C=O)OC(C=O)CO (stereo not given) [Adenosine Dialdehyde (ADOX)], the cell viability is reported as 69.3%. COc1nc2ccc(Br)cc2cc1[C@@H](c1ccccc1)[C@@](O)(CCN(C)C)c1cccc2ccccc12 [Bedaquiline] showed a cell viability of 85.4%. In the case of CO[C@@H]1[C@@H](OC)[C@H](C)[C@@](O)(CC(=O)O)O[C@H]1[C@H](C)[C@H]1O[C@@]2(CC[C@@](C)([C@H]3CC[C@@](C)([C@@H]4O[C@@H]([C@H]5O[C@](C)(O)[C@H](C)C[C@@H]5C)C[C@@H]4O[C@@H]4C[C@H](OC)[C@@H](OC)[C@H](C)O4)O3)O2)C[C@H](O)[C@H]1C [Maduramycin Ammonium], the cell viability is reported as 8.25%.
